Common to all, as to assay: NCI-60 one-dose screen, 48 h (100 = growth as untreated, 0 = no growth, -100 = all killed)
The subject of test [1] is NCI-H322M lung. The settings on record: 10 µM unless noted.
The subject of test [2] is HOP-62 NSCLC. The conditions noted are these: 10 µM unless noted.
Test [3] deals with NCI-H460 lung. The conditions noted are these: 10 µM unless noted.
Test [4] concerns NCI-H522 lung. The settings on record: 10 µM.
The test system of test [5] is A549/ATCC NSCLC. The settings on record: 10 µM unless noted.
For test [6], the system named is 786-0 renal. The conditions noted are these: 10 µM unless noted.
In test [7] the test system is HOP-92 NSCLC. The conditions noted are these: 10 µM unless noted.
Test [8] deals with COLO 205 colon. The conditions noted are these: 10 µM unless noted.

SMILES strings stand for the structures. Compounds without any hit were thinned out: in the full panel of roughly 83,000, 20% have a hit.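 Single-concentration screen, 48 h exposure, 96-well plates. Endpoint: percent growth. Below 10 = active.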 Unmarked numbers belong to inactive results. Active and inactive are the calls of the source.

For the compound `COc1ccc(NC(=O)c2ccc3c(c2)nc(-c2ccc(Cl)cc2)n3-c2cc(C(C)(C)C)[nH]n2)cc1`, the growth in test [1] was 85.5%; in test [2], 106%; in test [3], 101%; in test [4] it was 73.7%; in test [5], 79.7%; in test [6], 87.6%.

For `C[C@]1(CO)C[C@@H](O)C[C@]2(C)[C@@H]1CC[C@@]13C[C@@H]4[C@@H](C[C@H]12)[C@]4(C)C3`, the growth is 103% in test [1]; 101% in test [2]; 104% in test [3]; 103% in test [7]; 101% in test [4]; 102% in test [5]. Further, the growth in test [6] was 104%.

Regarding `COc1ccc(-c2[nH]ncc2Nc2cc(OC)c(OC)c(OC)c2)cc1`, the growth is 48.7% in test [1]; 51.7% in test [2]; 14.1% in test [3]; 65.8% in test [7]; 12.7% in test [4]; 61.2% in test [5]. Moreover, the growth in test [6] was 44.1%; in test [8], -11.9% (active).

`COC(=O)CCC(=O)c1ccccc1`: the growth in test [1] is 119%; in test [2], 116%; in test [3], 106%; in test [4], 106%; in test [5], 95.4%; in test [6], 94.7%. The growth in test [8] was 115%.

Consider `c1ccc2cc(-c3n(Cc4ccc5ccccc5n4)c4ccccc4[n+]3Cc3ccc4ccccc4n3)ccc2c1`, for which the growth in test [1] is 7.73% (active); in test [2] it was -7% (active); in test [3] it was -57.3% (active); in test [7], -31.6% (active); in test [5], 6.23% (active); in test [6] it was 5.11% (active). The growth in test [8] was -66.7% (active).

Regarding `Cc1nc2cc(Nc3nc(Nc4ccc(F)cc4)nc(N4CCCC4)n3)ccc2n1Cc1ccccc1`, the growth was 21.4% in test [1]; -22.5% (active) in test [2]; -30.4% (active) in test [3]; -12.3% (active) in test [7]; -4.13% (active) in test [4]; -0.672% (active) in test [5]. Moreover, the growth in test [6] is -21.7% (active); in test [8] it was -72.6% (active).

With `COc1cc(/C=C2\C(=O)N(c3c(Cl)cccc3Cl)c3ccccc32)cc(OC)c1O`, the growth was 48.2% in test [1]; 48.6% in test [2]; -4.41% (active) in test [3]; 28% in test [4]; 16.9% in test [5]; 13.9% in test [6]. Moreover, the growth in test [8] is 74.8%.

In the case of `O=C(C[Si](CC(=O)c1cccc(C(F)(F)F)c1)CC(=O)c1cccc(C(F)(F)F)c1)c1cccc(C(F)(F)F)c1`, the growth in test [1] was 74.5%; in test [2], 95.6%; in test [3], 8.35% (active); in test [7] it was -27.9% (active); in test [4], 68.7%; in test [5], 49%. In addition, the results for the growth in test [6] and in test [8] were 75.8% and 98.4%, respectively.

Turning to `COc1ccc(NC(=O)COc2ccccc2)c(C(N)=O)c1`, the growth in test [1] is 59.3%; in test [2] it was 20.3%; in test [3], 11.2%; in test [4], 6.28% (active); in test [5], 24.8%; in test [6], 35.2%. The growth in test [8] was -12.1% (active).

With `O=c1c2c(=NCCN3CCCC3)cc3c(=O)n(CCCN4CCOCC4)c(=O)c4ccc(c(O)n1CCCN1CCOCC1)c2c4-3`, the growth in test [1] is -10.8% (active); in test [2], -17.3% (active); in test [3], -8.16% (active); in test [7] it was -4.88% (active); in test [5] it was 6.22% (active); in test [6] it was 1.28% (active). In test [8], the growth is -55.8% (active).

Turning to `COc1ccc(S(=O)(=O)ON=C2C=C(C)C(=O)C(C)=C2)cc1`, the growth in test [1] is 103%; in test [2] it was 106%; in test [3], 106%; in test [7] it was 59.4%; in test [5] it was 105%; in test [6], 93.1%. Further, in test [8], the growth is 89.2%.

In the case of `COc1cc(C(F)(F)F)ccc1-c1cc(-c2ccc(F)cc2)n[nH]1`, the growth is 90.6% in test [1]; 97.8% in test [2]; 91.6% in test [3]; 96.1% in test [7]; 64.9% in test [5]; 99.9% in test [6].

On to `Cc1ccc(S(=O)(=O)N2CCc3ccc(O)c4c3C2Cc2cc(Cl)ccc2-4)cc1` (stereo not given), for which the growth in test [1] is 78.3%; in test [2] it was 69.2%; in test [3], 33.6%; in test [7] it was 62.8%; in test [4], 18.4%; in test [5] it was 53.9%. Besides, the growth in test [6] was 88.2%.

On to `N#Cc1c(O)c2c(c(O)c1C#N)C(=O)c1ccccc1C2=O`, for which the growth is 38.4% in test [1]; 59.8% in test [2]; 22.7% in test [3]; 88.5% in test [7]; -5.65% (active) in test [4]; 27.3% in test [5]. Further, the growth in test [6] is 90.9%; in test [8] it was -4.03% (active).

Values taken from PubChem BioAssay (NCI).
